In the library only some 7.4% were active in any assay of this set; here they are far more common.
HEK cytotox = Cytotoxic Profiling in HEK 293 Cell Line of Diverse Libraries Using Quantitative High-Throughput Screening; HEK 293 viability, ATP luminescence (CellTiter-Glo), 48-72 h; 6.6% of 94,000 active; Potency, µM (top dose mostly 115 µM), inactives show at the highest dose activity change, negative = cytotoxicity, most hits filed as inhibitors; also: % is scaled to controls: 0 for no effect and ±100 for the full control effect; nearly all actives have a fitted effect of over 60% in size
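ATP-coupled CellTiter-Glo luminescence served as viability read-out, recorded 10 min after reagent addition at room temperature. HEK 293 cells, 250 cells/well, had been incubated with pintool-transferred compound for 48 or 72 hr at 37 degree Celsius.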
SNCA expr inhib = Primary qHTS assay for inhibitors of alpha-synuclein gene (SNCA) expression; HEK-293 SNCA-luciferase knock-in, luminescence, 24 h; Potency, µM (highest dose often 57.2 µM), inactives show at the top dose activity change, negative = inhibition, actives largely listed as inhibitors; 0.17% of 140,000 active; AID 1671194, 2021;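 also: plate controls were DMSO cells for no effect and cell-free wells for full effect; nearly all actives have a fitted effect of over 45% in size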
hNpr1 antagonist = Natriuretic polypeptide receptor (hNpr1) antagonism - Primary qHTS; Potency, µM (titrated, usually from 46.3 µM), without a hit: at the top dose activity change, negative = inhibition, most hits filed as inhibitors; HEK293 hNpr1 GloSensor cGMP, ANP-stimulated luminescence; 1.6% of 76,000 active; Atrial natriuretic peptide receptor 1 (Homo sapiens), P16066; calls by dose curve; also: % is scaled to controls: 0 for no effect and ±100 for the full control effect; nearly all actives have a fitted effect of over 60% in size
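HEK293 cells stably expressing human Npr1 and cGMP GloSensor pGS-40F, loaded 2 h with 2% GloSensor reagent, given compound 30 min at room temperature. Luminescence read before and 20 min after 0.1 nM hNppA.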
FLuc inh-1 = Firefly luciferase inhibition profiling of diverse chemical library using quantitative high-throughput screening. Potency, µM (series often up to 115 µM), hits mostly inhibitors. purified P. pyralis luciferase, luminescence, biochemical. Luciferin 4-monooxygenase (Photinus pyralis), P08659. AID 1347043, 2019. 2.5% of 76,000 active; also: % is scaled to controls: 0 for no effect and ±100 for the full control effect; nearly all actives have a fitted effect of over 65% in size
Target sequence (P08659 whole entry, looked up): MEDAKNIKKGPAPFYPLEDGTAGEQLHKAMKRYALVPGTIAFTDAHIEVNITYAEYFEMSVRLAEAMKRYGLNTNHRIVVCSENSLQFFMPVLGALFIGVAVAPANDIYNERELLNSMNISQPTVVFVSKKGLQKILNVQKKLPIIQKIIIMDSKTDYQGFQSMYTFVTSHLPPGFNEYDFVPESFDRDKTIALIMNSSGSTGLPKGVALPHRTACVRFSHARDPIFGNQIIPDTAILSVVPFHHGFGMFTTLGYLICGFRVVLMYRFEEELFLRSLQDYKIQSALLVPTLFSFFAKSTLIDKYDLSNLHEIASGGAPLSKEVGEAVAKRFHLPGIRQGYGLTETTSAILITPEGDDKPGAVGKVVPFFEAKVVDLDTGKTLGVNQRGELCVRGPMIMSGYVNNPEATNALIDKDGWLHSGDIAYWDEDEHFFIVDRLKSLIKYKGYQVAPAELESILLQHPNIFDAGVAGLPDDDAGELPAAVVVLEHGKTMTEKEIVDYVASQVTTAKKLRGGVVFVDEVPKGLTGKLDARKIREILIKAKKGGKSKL
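Purified 10nM P. pyralis luciferase with 10uM D-luciferin and 10uM ATP in 50mM Tris acetate pH 7.5, 10mM Mg acetate, 0.01% Tween-20, 0.05% BSA. qHTS titration; luminescence read by CCD imager.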
NIH3T3 tox = Cytotoxic Profiling in NIH 3T3 Cell Line of Diverse Libraries Using Quantitative High-Throughput Screening | 4.3% of 94,000 active | NIH 3T3 viability, CellTiter-Glo ATP luminescence, 48-72 h | AID 1345082, 2018 | Potency, µM (series often up to 96.7 µM), inactives show at the highest dose activity change, negative = cytotoxicity, most hits filed as inhibitors; also: % is scaled to controls: 0 for no effect and ±100 for the full control effect; nearly all actives have a fitted effect of over 55% in size
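ATP-dependent luminescence (CellTiter-Glo) served as the viability signal for NIH 3T3 cells treated with compound for 48 or 72 hr at 37 °C.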
SNCA viab count = GF-AFC viability counterscreen for inhibitors of alpha-synuclein gene (SNCA) expression; HEK-293-SNCA-luc viability, GF-AFC fluorescence, 24 h; Potency, µM (doses to about 57.1 µM), for inactives: at the top dose activity change, negative = cytotoxicity, usual class: cytotoxic; 0.12% of 150,000 active;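 also: 0% = DMSO-treated cells and -100% = medium-only wells without cells; nearly all actives have a fitted effect of over 30% in size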
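HEK-293-SNCA-luc cells (1500/well) plated 24 h, then exposed 24 h to a dilution series; GF-AFC added 30 min at 37C, fluorescence 405/540 nm; normalised to medium-only and DMSO wells, Hill fit.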
FLuc SDR no ATP = Firefly luciferase (FLuc-C-HiBiT) SDR gain of signal screen - without ATP | Purified FLuc-C-HiBiT, Nano-Glo HiBiT luminescence, no ATP | shares compounds with FLuc inh-1 | 7.8% of 1,300 active | Potency, µM (top dose mostly 32.7 µM), inactives show at the highest dose activation (signal gain), usual class: activators; also: nearly all actives have a fitted effect of over 55% in size
FLuc SDR ATP = Firefly luciferase (FLuc-C-HiBiT) SDR gain of signal screen - plus ATP. AID 1963319, 2024. Potency, µM (highest dose often 32.7 µM), inactives show at the highest dose activation (gain of signal), hits mostly activators. 8.7% of 1,300 active. purified FLuc-C-HiBiT + ATP, HiBiT complementation luminescence. shares compounds with FLuc inh-1;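 also: signal reports ligand binding via conformational change of the enzyme rather than luciferase catalysis; % of control where 0% means no effect; nearly all actives have a fitted effect of over 55% in size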
FLuc inh-2 = Firefly luciferase (FLuc-C-HiBiT) enzymatic inhibition screen - Functional assay; shares compounds with FLuc inh-1; purified FLuc-C-HiBiT enzyme, luciferin luminescence; Potency, µM (series often up to 32.7 µM), for inactives: top-dose activity change, negative = inhibition, hits mostly inhibitors; 42% of 1,300 active; AID 1963320, 2024; also: % is scaled to controls: 0 for no effect and ±100 for the full control effect; nearly all actives have a fitted effect of over 70% in size
* = called active by the depositor; i = inactive; ? = inconclusive; . = no result shown; [ ] = dose if it differs, or a comment. Unless noted, calls follow the shape of the dose curve; as a rule, active = well fitted curve in the direction sought with a large enough effect; inconclusive = small, poorly fitted or top-dose-only effect, or another doubt; inactive = no such curve, though single readings can be large; an effect the other way counts as inactive or inconclusive. Potency is read from the fitted curve at half-maximal effect.

SMILES	HEK cytotox	SNCA expr inhib	hNpr1 antagonist	FLuc inh-1	NIH3T3 tox	SNCA viab count	FLuc SDR no ATP	FLuc SDR ATP	FLuc inh-2
O=C(NCc1ccccc1Cl)C1CCN(C(=O)c2ncn3c2COC(c2ccc(F)cc2)C3)CC1 (stereo not given)	0%	1%	5%	?	i	-5%	.	.	.
CCn1cnnc1CC1CCN(C(=O)c2cc(-c3ccc(C)c(C)c3)nc3ccccc23)CC1	?	44%	-16%	7.9µM*	40µM*	-16%	?	?	2.8µM*
COc1cc(C)ccc1OCc1cc(C(=O)NCc2n[nH]c3c2CCC3)no1	?	-9%	0%	11µM*	?	0%	17%	14%	?
COc1ccc(Cl)cc1C(=O)N1CCC2(CC1)N=C(c1ccc(C)cc1)NO2	?	-4%	-9%	i	-30%	-13%	.	.	.
C=CCNc1nc(NCC=C)nc(N2CCN(C(c3ccc(F)cc3)c3ccc(F)cc3)CC2)n1	.	3%[25.6 µM]	.	.	.	-10%[23.9 µM]	.	.	.
Cc1cccc(CN2CCCCCCNC(=O)CC2c2ccccc2)c1 (stereo not given)	-11%	-6%	-6%	i	-19%	-2%	.	.	.
Cn1c([C@H]2CCN(C3CCCCC3)C2)nc2ccccc21	?	-52%[87.6 µM]	-26%[70.6 µM]	7.1µM*	?	?	18%[65.7 µM]	12%[65.7 µM]	?
CN1c2cc(C(=O)Nc3ccccc3)ccc2C(=O)N2CCCCC21 (stereo not given)	?	65%	-20%	7.1µM*	-19%	9%[12.5 µM]	17%	16%	?
CC(=O)Nc1ccc(CN2CCC3(CC2)COc2ccccc2C(=O)N3)cc1	?	4%	-3%	i	3%	7%	.	.	.
Cc1ccc(C(=O)Nc2ccccc2C(=O)O)cc1S(=O)(=O)N1CCCCCC1	.	-21%	.	.	.	1%	?	?	2.8µM*
CCc1noc(-c2nc(-c3ccccc3C)no2)n1	?	141%	2%	14µM*	-24%	0%	9%	8%	-14%
O=C1Cc2c(-c3cccc4ccccc34)n[nH]c2CN1CCOc1ccccc1	45µM*	75%[87.6 µM]	?	10µM*	45µM*	-14%[87.6 µM]	7%[49.3 µM]	10%[49.3 µM]	?
Cc1ccc(C(=O)Nc2ccc3oc(-c4cccnc4)nc3c2)c(Cl)c1	.	20%	.	.	.	-1%	17%	15%	?
c1ccc(Nc2ncc(-c3ccccc3)o2)cc1	.	.	.	.	.	.	?	?	0.79µM*
CNC(=O)[C@@H]1CN(C(=O)c2ccc(Br)o2)C[C@H]1c1n[nH]c(C)n1	4%	1%	1%	i	-7%	0%	.	.	.

Source: PubChem BioAssay (National Center for Advancing Translational Sciences (NCATS))
